# Results from PubChem BioAssay (NCATS).
# Where “and” joins values, the source holds several entries; their conditions need not be identical. Equal entries are not always repeated. Results filed as inconclusive are left out. A number with no mark means an inactive call. Calls of active or inactive are those of the source. Unless noted, calls come from the whole dose curve; as a rule, active = well fitted inhibition curve with a large enough effect in the repeat runs; inconclusive = weak or mixed curves; inactive = no such curve, though single readings can be large or run the other way.
# Molecular target: Cytochrome P450 3A4 (Homo sapiens) (UniProt P08684)
# Assay: Cytochrome P450 family 3 subfamily A member 4 (CYP3A4) small molecule antagonists: luciferase qHTS assay (AID 1645841); note: nearly all actives have a fitted effect of over 45% in size
# Details: P450-Glo CYP3A4 enzyme assay, luciferin luminescence; series mostly up to 57.4 µM; activity change, negative = inhibition: at the top concentration
# How it was run: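 Luminescent CYP3A4 activity readout: compounds plus enzyme-substrate mix 10 min at room temperature, reaction started with NADPH regenerating system for 1 h, stopped with detection reagent, read after 20 min. Ketoconazole served as control.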
# Chain of Cytochrome P450 3A4 (Homo sapiens) (P08684 whole entry, looked up): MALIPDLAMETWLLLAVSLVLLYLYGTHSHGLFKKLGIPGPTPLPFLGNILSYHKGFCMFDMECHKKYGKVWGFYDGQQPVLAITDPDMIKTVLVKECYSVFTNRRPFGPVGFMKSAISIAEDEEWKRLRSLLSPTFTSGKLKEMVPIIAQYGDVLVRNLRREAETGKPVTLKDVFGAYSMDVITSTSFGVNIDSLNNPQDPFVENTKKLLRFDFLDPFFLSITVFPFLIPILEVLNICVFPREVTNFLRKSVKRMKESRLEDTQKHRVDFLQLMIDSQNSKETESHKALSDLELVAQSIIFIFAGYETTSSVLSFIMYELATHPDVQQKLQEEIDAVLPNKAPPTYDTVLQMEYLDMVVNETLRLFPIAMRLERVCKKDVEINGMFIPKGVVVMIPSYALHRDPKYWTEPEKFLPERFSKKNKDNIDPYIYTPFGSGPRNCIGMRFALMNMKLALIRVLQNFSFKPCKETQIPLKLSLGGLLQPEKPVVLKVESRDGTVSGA
row,Compound,"activity change, negative = inhibition"
1,O=[N+]([O-])c1ccc([As](=O)(O)O)cc1,-3.17%
2,O=C(O)CNC(=O)c1c(O)c2ccccc2n(Cc2ccccc2)c1=O,25.3%
3,CC[N+]1(CCOC(=O)C(O)(c2ccccc2)c2ccccc2)CCCCC1,-5.53%

# Molecular target: Cytochrome P450 2C9 (Homo sapiens) (UniProt P11712)
# Assay: Cytochrome P450 family 2 subfamily C member 9 (CYP2C9) small molecule antagonists: luciferase biochemical (cell-free) qHTS assay (AID 1645842); note: nearly all actives have a fitted effect of over 55% in size; note: potency is the fitted concentration of half-maximal effect; for activity change, negative = inhibition: % is set by controls: 0 for no effect and ±100 for the full control effect
# Details: P450-Glo CYP2C9 enzyme assay, luciferin luminescence; series mostly up to 57.4 µM; activity change, negative = inhibition: at the top concentration
# How it was run: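 Luminescence, after 20 min with luciferin detection reagent, reflected CYP2C9 turnover during a 1 h NADPH-driven reaction at 37C. Enzyme-substrate mix contained 0.4% bovine serum albumin and was preincubated with compound 10 min at room temperature.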
# Chain of Cytochrome P450 2C9 (Homo sapiens) (P11712 whole entry, looked up): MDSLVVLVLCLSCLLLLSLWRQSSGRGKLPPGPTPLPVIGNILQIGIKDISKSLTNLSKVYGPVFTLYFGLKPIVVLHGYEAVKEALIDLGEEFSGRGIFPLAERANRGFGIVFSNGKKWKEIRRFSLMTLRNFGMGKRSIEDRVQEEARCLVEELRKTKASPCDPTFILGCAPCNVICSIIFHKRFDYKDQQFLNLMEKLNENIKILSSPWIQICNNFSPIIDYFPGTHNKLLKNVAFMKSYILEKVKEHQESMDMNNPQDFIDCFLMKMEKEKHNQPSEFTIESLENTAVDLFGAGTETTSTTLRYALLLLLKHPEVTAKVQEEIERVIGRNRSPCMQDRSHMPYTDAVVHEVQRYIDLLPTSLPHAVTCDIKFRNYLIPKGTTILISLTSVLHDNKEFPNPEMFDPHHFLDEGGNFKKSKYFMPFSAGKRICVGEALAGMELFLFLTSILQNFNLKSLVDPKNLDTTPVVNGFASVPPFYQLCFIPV
Compound,Potency,"activity change, negative = inhibition"
CC1(C)CC/C(=C/c2ccc(Cl)cc2)C1(O)Cn1cncn1 (stereo not given),0.611 µM (active),–
O=[N+]([O-])c1c(Cl)c(Cl)cc(Cl)c1Cl,–,10% [at 115 µM]
CCCCOC(=O)c1ccccc1C(=O)OCc1ccccc1,8.2 µM (active),–
Cc1c(C(=O)Nc2cccc(C(F)(F)F)c2)cc(-c2ccccc2)n1CCCN1CCOCC1,4.77 µM (active),–
Cc1[nH]nc2ccc(-c3cncc(OC[C@@H](N)Cc4c[nH]c5ccccc45)c3)cc12,0.674 µM (active),–
C=CC(=O)NCNC(=O)C=C,–,9.13% [at 115 µM]
CCOC(=O)Nc1ccc(NCc2ccc(F)cc2)cc1N,9.52 µM (active),–
O=S(=O)(O)C(F)(F)C(F)(F)C(F)(F)C(F)(F)C(F)(F)C(F)(F)C(F)(F)C(F)(F)F,0.564 µM (active),–
CCCCCCCCCC(CC)c1ccc(S(=O)(=O)O)cc1 (stereo not given),7.74 µM (active),–
O=[N+]([O-])c1ccc([As](=O)(O)O)cc1,–,9.69%
CCc1c(C(=O)C(N)=O)c2c(OCC(=O)O)cccc2n1Cc1ccccc1,–,-0.252%
O=C(O)COc1nc(Cl)c(Cl)cc1Cl,–,3.41% [at 115 µM]
CCN1CCN(C(=O)Cc2ccc(Nc3ncc(F)c(Nc4ccc(C(=O)Nc5ccccc5Cl)cc4)n3)cc2)CC1,1.9 µM (active),–
CC(C)(C)NC[C@H](O)c1ccc(O)cc1Cl,–,-5.75%
CCOP(=O)(NC(C)C)Oc1ccc(SC)c(C)c1 (stereo not given),9.47 µM (active),–
O=c1[nH]c2ccc(Cl)cc2c(N[C@@H]2CN3CCC2CC3)c1-c1nc2ccccc2[nH]1,10.7 µM (active) and 8.49 µM (active),–
O=C(Oc1ccc([N+](=O)[O-])cc1)N1CCN(Cc2cccc(Oc3ccccc3)c2)CC1,19 µM (active),–

Compound,Potency,"activity change, negative = inhibition"
CC(=O)N(C)c1cccc(-c2ccnc3c(C(=O)c4cccs4)cnn23)c1,–,-3.68%
c1cc2ccc3cccc4ccc(c1)c2c34,–,7.64% [at 115 µM]
Cc1ccccc1-n1c(Cn2ncc3c(N)ncnc32)nc2cccc(C)c2c1=O,13.5 µM (active),–
COCC1(CO)C(=O)C2CCN1CC2 (stereo not given),–,8.45%
C=CCC1=C(C)C(OC(=O)C2C(C=C(C)C)C2(C)C)CC1=O (stereo not given),5.02 µM (active),–
CCC1(CCC(C)C)C(=O)NC(=O)NC1=O,–,-1.94% [at 115 µM]
Nc1ccc(Sc2ccc(N)cc2)cc1,0.92 µM (active),–
CCOCCOC(C)=O,inactive,–
CC(C)N(CCNC(=O)CN1CCCC1=O)C(C)C,–,-9.46%
CC[N+]1(CCOC(=O)C(O)(c2ccccc2)c2ccccc2)CCCCC1,–,8.27%
CC(O)CN1CCN(CC(=O)[O-])CCN(CC(=O)[O-])CCN(CC(=O)[O-])CC1.[Gd+3] (stereo not given),–,0.614%
COc1ccc(N(C(=O)Oc2c(C)cccc2C)c2ccnc(Nc3ccc(N4CCN(C)CC4)cc3)n2)c(OC)c1,21.3 µM (active),–
O=C(Nc1ccncc1)C(=O)c1cn(Cc2ccc(Cl)cc2)c2ccccc12,0.301 µM (active),–
COCCOCCO,–,13.7% [at 115 µM]
Cc1ccc(Cl)c(O)c1,–,12.7%
CC(=O)Nc1ccc(OC[C@](C)(O)C(=O)Nc2ccc([N+](=O)[O-])c(C(F)(F)F)c2)cc1,9.52 µM (active),–
CN(C)[C@@H]1C(=O)C(C(N)=O)=C(O)[C@@]2(O)C(=O)C3=C(O)c4c(O)cccc4[C@@](C)(O)[C@H]3[C@H](O)[C@@H]12,–,4.43%

# Test system: not listed separately
# Assay: Confirmatory qHTS to identify inhibitors of SARS-CoV-2 cell entry (AID 1645844; calls by dose curve; note: nearly all actives have a fitted effect of over 45% in size; note: potency is the fitted concentration of half-maximal effect; for activity, negative = inhibition: % is set by controls: 0 for no effect and ±100 for the full control effect)
# Details: SARS-CoV-2 pseudotyped particle cell entry, luciferase; series mostly up to 57.2 µM; activity, negative = inhibition: at the top concentration
# How it was run: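 Luminescence from a luciferase reporter, read 48 hr after pseudotyped-particle addition, gives entry signal, normalised to spike-bearing PP wells and bald PP lacking fusion protein wells. Cells are Expi293F stably expressing human ACE2, compound-pretreated 1 hr.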
Compound,"activity, negative = inhibition",Potency
CCc1c(C(=O)C(N)=O)c2c(OCC(=O)O)cccc2n1Cc1ccccc1,-22.4%,–
Cc1ccccc1-n1c(Cn2ncc3c(N)ncnc32)nc2cccc(C)c2c1=O,–,7.64 µM (active)
O=C(Nc1ccncc1)C(=O)c1cn(Cc2ccc(Cl)cc2)c2ccccc12,–,0.961 µM (active)
